# Measurements taken from the supplement of paper PMC7156485.
# ± gives the standard deviation of the averaged measurements.
# System: HCC1569
# Assay: cell number relative to DMSO (% of DMSO); higher = more cells (less growth inhibition / toxicity)
# Conditions: concentration: 10 µM; 24 h
# Procedure, shortened: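 After 24 h at 37 °C with compounds at 10 µM, in triplicate, HCC1569 and TDF cells were fixed with 3.7% formaldehyde. Immunostaining used a rabbit anti-H1.0 antibody and an AlexaFluor 647 secondary, with DAPI, and six fields per well were imaged at ×10. H1.0 nuclear intensity or cell number is presented as percent of the plate control, from the median of replicates, with HCC1569 values smoothed for positional effects.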
# 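Also: TDF denotes transformed human dermal fibroblasts of mesenchymal origin.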
row,Compound,cell number
1,Cc1ccc(NC(=O)c2ccc(CN3CCN(C)CC3)cc2)cc1Nc1nccc(-c2cccnc2)n1 [Imatinib],101
2,CCCCCCCCCC(=O)NC(CN1CCOCC1)C(O)c1ccccc1 (racemic),99.8
3,C[N+](C)(C)CC(O)CC(=O)[O-].Cl (racemic),102
4,CCN1CCN(c2cc3c(cc2F)c(=O)c(C(=O)O)cn3C2CC2)CC1 [Enrofloxacin],101
5,CC1(C)CNc2cc(NC(=O)c3cccnc3NCc3ccncc3)ccc21 [Motesanib],90
6,Cc1ccc(C(=CCN2CCCC2)c2ccccn2)cc1.Cl [Trans-triprolidine.HCl],100
7,O=c1c2ccccc2[nH]c(=S)n1CCN1CCC(=C(c2ccc(F)cc2)c2ccc(F)cc2)CC1 [Diacylglycerol Kinase Inhibitor II],105 ± 1.1
8,Br.Br.N=C(N)SCCN [2-(2-Aminoethyl)isothiourea dihydrobromide],99.2
9,O=C(Nc1cccc(Cl)c1)Nc1ncc(CCNc2ncnc3ccsc23)s1,66.1
10,O=C1CCC(c2ccc(-n3ccnc3)cc2)=NN1 [Imazodan],95.5
11,CCCn1cnc2c1c(=O)n(CCCCC(C)=O)c(=O)n2C [Propentofylline],104
12,COC(=O)C1C(O)CCC2CN3CCc4c([nH]c5ccccc45)C3CC21.Cl (stereo not given) [Rauwolscine hydrochloride],99.9
13,"OCCOc1ccc(/C(=C(/CCCl)c2ccccc2)c2ccccc2)cc1 [2-{4-[(1Z)-4-chloro-1,2-diphenyl-1-butenyl]phenoxy}ethanol]",101
14,COC(=O)CNC(=O)C(=O)OC [methyl 2-(2-methoxy-2-oxoethylamino)-2-oxoacetate],96.5
15,O=C1NCCN1CCN1CCC(c2cn(-c3ccc(F)cc3)c3ccc(Cl)cc23)CC1,66.8
16,CC(CCc1ccc(O)cc1)NCCc1ccc(O)c(O)c1.Cl (stereo not given) [Dobutamine hydrochloride],101
17,Cl.O.O=C(O)CN(CCN(CC(=O)O)Cc1ccccc1O)Cc1ccccc1O,105
18,C=CC(N)CCC(=O)O (racemic),92.9

row,Compound,cell number
1,CC12C=Cc3occc3C1CCC13CC(=O)C(CCC12)C3 (stereo not given) [16-Oxokahweol],97.7
2,N#Cc1c(O)c2c(-c3ccc(-c4ccccc4O)cc3)csc2[nH]c1=O,102
3,CC1C(=O)OC2C(O)C34C5CC(C(C)(C)C)C36C(OC(=O)C6O)OC4(C(=O)O5)C12O (stereo not given) [Ginkgolide B],104
4,CCCCc1oc2ccccc2c1C(=O)c1cc(I)c(OCCN(CC)CC)c(I)c1.Cl [Amiodarone hydrochloride],98.5
5,"O=C(OC12CC3CC(CC(C3)C1)C2)c1ccc(NCc2cc(O)ccc2O)cc1 [1-adamantyl 4-[(2,5-dihydroxybenzyl)amino]benzoate]",8.48
6,CN(C)c1nc(N(C)C)nc(N(C)C)n1 [Altretamine],103.1 ± 0.68
7,CC1=NN(c2ccc(C(=O)O)cc2)C(=O)/C1=C\c1ccc(-c2cc(C)c(C)cc2[N+](=O)[O-])o1,89.5
8,CC(N)=NCCCC[C@H](N)C(=O)O.Cl [L-N6-(1-Iminoethyl)lysine hydrochloride],103
9,CCC1(c2ccccc2)C(=O)NCNC1=O [Primidone],102
10,Cc1ccccc1/N=N/c1ccc(NC(=O)c2ccnn2C)c(C)c1,94.6
11,CCCCCCCCCCCCCC=CC(O)C(N)CO (stereo not given) [Sphingosine],103 ± 4.4
12,CNC(=C[N+](=O)[O-])NCCSCc1ccc(CN(C)C)o1.Cl [Ranitidine.HCl],110
13,CCCCC1(C2CCCC2)Cc2cc(OCC(=O)O)c(Cl)c(Cl)c2C1=O (stereo not drawn) [R(+)-Butylindazone],98.8
14,COc1nc(C)nc(Cl)c1NC1=NCCN1.Cl [Moxonidine hydrochloride],102
15,COc1ccc2c(c1OC)C(=O)OC2C1c2c(cc3c(c2OC)OCO3)CCN1C (racemic),98.6
16,Cc1cccc2c3c(ccc12)C1=C(C(=O)C3=O)C(C)CO1 (stereo not given) [Dihydrotanshinone],53.6
17,CC(C)(C)c1nc2c3cc[nH]c(=O)c3c3cc(F)ccc3c2[nH]1,110
